Data published in the antibiotic and cytotoxicity screens of Wong et al. (2023).
The campaign covered roughly 39,000 compounds. About 1,500 (3.8%) were called active. The entries come from a sample that favours actives as a whole.

system: HSkMC (human skeletal muscle cells); assay: cytotoxicity call (relative viability < 0.9); conditions: 10 µM

Row | Structure (SMILES) | cytotoxicity call
1 | CC1CCC2(NC1)OC1CC3C4CC=C5CC(O)CCC5(C)C4CCC3(C)C1C2C (stereo not given) | inactive
2 | CC(=O)O[C@@]12CO[C@@H]1C[C@H](O)[C@@]1(C)C(=O)[C@H](O)C3=C(C)[C@@H](OC(=O)[C@H](O)[C@@H](NC(=O)c4ccccc4)c4ccccc4)C[C@](O)([C@@H](OC(=O)c4ccccc4)[C@H]21)C3(C)C | inactive
3 | CC12CCC3C(CCC4(O)CC(O)CCC34C=O)C1(O)CCC2C1=CC(=O)OC1 (stereo not given) | active
4 | O=C1N[C@@H]2C(=C[C@H](O)[C@@H](O)[C@H]2O)c2cc3c(c(O)c21)OCO3 | active
5 | Cc1ccc2[nH]cc(C[C@@H](C)N)c2c1 | inactive
6 | CC(=CCn1c[n+](C)c2c(N)ncnc21)CCC1(C)C(C)CCC2(C)C(C)=CCCC21.[Cl-] (stereo not given) | inactive
7 | C[C@]12CC[C@H](Cl)C[C@@H]1CC[C@@H]1[C@@H]2CC[C@]2(C)C(=O)CC[C@@H]12 | inactive
8 | CN1C(=O)NC(=O)/C(=C\C=C\c2ccco2)C1=O | inactive
9 | CC(C)(C)NCC(O)c1ccccc1Cl.Cl (stereo not given) | inactive
10 | Cn1cc([C@@]23C[C@]2(C)COC3=O)cn1 | inactive
11 | CNC(=O)Oc1cccc2ccccc12 | inactive
12 | CN1CCc2cc3c(cc2[C@@H]1O)OCO3 | inactive
13 | O=c1cccc2n1C[C@@H]1C[C@H]2CN(CCO)C1 | inactive
14 | OCCN[C@@H]1c2ccccc2[C@H]2CNC[C@H]21 | inactive
15 | C[C@H](N)[C@H](O)c1ccc(O)c(O)c1 | inactive
16 | C[C@@H]1O[C@@H](O[C@H]2CC[C@]3(C=O)[C@H]4CC[C@]5(C)[C@@H](C6=CC(=O)OC6)CC[C@]5(O)[C@@H]4CC[C@]3(O)C2)[C@H](O)[C@H](O)[C@H]1O | active
17 | C1C[C@@H]2C[C@@H]2N1 | inactive
18 | COC1C(O)C(C)OC(OC2CCC3(C)C4CCC5(C)C(C6=CC(=O)OC6)CCC5(O)C4CCC3(O)C2)C1O (stereo not given) | inactive
19 | Oc1ccccc1-c1ccccc1O | inactive
20 | Cl.Cn1c(CCCC(=O)O)nc2cc(N(CCCl)CCCl)ccc21 | inactive
21 | N.N.[Cl][Pt][Cl] | inactive
22 | CCN1C[C@@]2(C)CC[C@H](OC)C34[C@@H]2[C@H](O)[C@]2(OCO[C@@]25C[C@H](OC)[C@H]2C[C@]3(O)[C@@H]5[C@H]2O)[C@@H]14 | inactive

Row | Structure (SMILES) | cytotoxicity call
23 | O=[N+]([O-])c1cc([As](=O)(O)O)ccc1O | inactive
24 | CC12CCC(O)CC1CCC1C2CC(O)C2(C)C(C3=CC(=O)OC3)CCC12O (stereo not given) | active
25 | CC(C)C12OC1C1OC13C1(C)CCC4=C(COC4=O)C1CC1OC13C2O (stereo not given) | inactive
26 | Cc1cc(C2=NO[C@](c3cc(Cl)cc(Cl)c3)(C(F)(F)F)C2)ccc1C(=O)NCC(=O)NCC(F)(F)F | active
27 | CC(C)(CN)CNc1ccc([N+](=O)[O-])c2cccnc12 | inactive
28 | CCCCCCCCCC(=O)O[C@@H]1[C@@H](C)[C@]2(O)[C@@H](C=C(CO)C[C@]3(O)C(=O)C(C)=C[C@@H]23)[C@@H]2C(C)(C)[C@@]12OC(=O)CCCCCCCCC | active
29 | NC[C@@H](CC(=O)O)c1ccccc1 | inactive
30 | C[C@]12CCC(=O)C[C@@H]1CC[C@@H]1[C@@H]2CC[C@]2(C)C(=O)CC[C@@H]12 [5alpha-ANDROSTAN-3,17-DIONE ] | inactive
31 | CN(C)C(=O)[C@@]1(Cc2ccccc2CN=[N+]=[N-])N=C(c2ccc(OCCCO)cc2)O[C@H]1c1ccccc1N=[N+]=[N-] | inactive
32 | CNCCc1ccc(O)c(O)c1 | inactive
33 | O=C1CO[C@]2(CNCCOC2)CN1CC1CC1 | inactive
34 | COCC(=O)N[C@@H]1[C@@H]2CNC[C@@H]21 | inactive
35 | Cc1nc2c(=O)n(C)c(=O)nc-2n(C)n1 | active
36 | COCC(=O)N1[C@@H]2c3ccc(C4=CCCC4)c(=O)n3C[C@H]1[C@H](CO)[C@H]2C(=O)OC | inactive
37 | C[C@@H]1CC[C@@]2(OC1)O[C@H]1[C@@H](O)[C@H]3[C@H]4CC[C@H]5C[C@H](O[C@@H]6O[C@H](CO)[C@H](O[C@@H]7O[C@H](CO)[C@@H](O)[C@H](O[C@@H]8OC[C@@H](O)[C@H](O)[C@H]8O)[C@H]7O[C@@H]7O[C@H](CO)[C@H](O)[C@H](O[C@@H]8O[C@H](CO)[C@@H](O)[C@H](O)[C@H]8O)[C@H]7O)[C@H](O)[C@H]6O)[C@H](O)C[C@]5(C)[C@@H]4CC[C@]3(C)[C@H]1[C@@H]2C | inactive
38 | COc1ccc(C2(CN)CCCC2)cc1 | inactive
39 | CCC1CN2CCc3cc(OC)c(OC)cc3C2CC1CC1NCCc2cc(OC)c(OC)cc21.Cl.Cl (stereo not given) | inactive
40 | NC(=O)c1cn([C@@H]2O[C@H](CO)[C@@H](O)[C@H]2O)c2ncnc(N)c12 | inactive
41 | c1ccc(-c2ccncc2)cc1 | inactive
42 | CC(C)[C@@H]1NC[C@@H]2CCCN2C1=O | inactive
43 | CC(C)(C)OC(=O)N1C[C@H]2C[C@@H]1CN2 | inactive
44 | C(=N/C12CN3CN(CN(C3)C1)C2)/c1cccnc1 | inactive

Row | Structure (SMILES) | cytotoxicity call
45 | NC1CC1c1ccccc1.O=S(=O)(O)O (stereo not given) | inactive
46 | COC(=O)[C@@]1(Cc2ccccc2CN=[N+]=[N-])N=C(c2ccc(OCCCO)cc2)O[C@H]1c1ccccc1N=[N+]=[N-] | inactive
47 | CNC(=O)[C@H]1Cn2ccnc2C2(CCNCC2)O1 | inactive
48 | CC(=O)OC(C)(C)/C=C/C(=O)C(C)(O)[C@H]1[C@H](O)C[C@@]2(C)[C@H]3CC=C4[C@@H](C[C@H](O)C(=O)C4(C)C)[C@]3(C)C(=O)C[C@]12C (stereo not given in full) | inactive
49 | O=C(O)[C@H]1[C@H](C(=O)O)[C@H]2CC[C@@H]1O2 | inactive
50 | COP(=O)(OC)OC(Br)C(Cl)(Cl)Br (stereo not given) | inactive
51 | CCC(=O)CCCCC[C@@H]1NC(=O)[C@H]2CCCCN2C(=O)[C@H]([C@H](C)CC)NC(=O)[C@H](Cc2cn(OC)c3ccccc23)NC1=O | active
52 | CCN1C[C@H]2CN(Cc3nccn3C)C[C@H]2C1=O | inactive
53 | CC(=O)CC1CCCCN1.Cl (stereo not given) | inactive
54 | FCCN1C[C@H]2CCN[C@H]2C1 | inactive
55 | N#CC[N+]12CCN(CC1)CC2 | inactive
56 | CC(=O)O.Cc1cc2c(C(C)C)c(O)c(O)c(C=O)c2c(O)c1-c1c(C)cc2c(C(C)C)c(O)c(O)c(C=O)c2c1O | inactive
57 | [O-][n+]1ccccc1[S][Zn][S]c1cccc[n+]1[O-] | active
58 | CN1CCN(C(=O)CN=[N+]=[N-])CC1 | inactive
59 | C[C@H]1C[C@H]2CNCC[C@@H]2O1 | inactive
60 | O=c1cccc2n1CC1CNCC2C1 (stereo not given) | inactive
61 | CC[C@@H](C(=O)[C@@H](C)[C@@H](O)[C@H](C)[C@@H]1O[C@@H]([C@@H](CC)C(=O)O)CC[C@@H]1C)[C@H]1O[C@]2(C=C[C@@H](O)[C@]3(CC[C@@](C)([C@H]4CC[C@](O)(CC)[C@H](C)O4)O3)O2)[C@H](C)C[C@@H]1C | active
62 | C[C@@H]1C(=O)O[C@H]2[C@H](O)[C@@]34[C@@H]5OC(=O)[C@@]3(O[C@@H]3OC(=O)[C@H](O)[C@@]34[C@H](C(C)(C)C)[C@H]5O)[C@@]12O | inactive
63 | CCC1=C[C@@H]2[C@H](C1)C[C@]2(CN)CC(=O)O | inactive
64 | CCCCCCCCCc1ccc(O)cc1 | active
65 | N#C[C@H](O[C@@H]1O[C@H](CO[C@@H]2O[C@H](CO)[C@@H](O)[C@H](O)[C@H]2O)[C@@H](O)[C@H](O)[C@H]1O)c1ccccc1 | inactive
66 | CC12CCC3C(CC=C4CC(O)CCC43C)C1CCC2=O (stereo not given) | inactive

Row | Structure (SMILES) | cytotoxicity call
67 | CC1OC(OC2CC(O)C3(CO)C4C(O)CC5(C)C(C6=CC(=O)OC6)CCC5(O)C4CCC3(O)C2)C(O)C(O)C1O.O.O.O.O.O.O.O.O (stereo not given) | active
68 | Cc1cnc(C(=O)N2C[C@H]3CNC[C@H]3C2)cn1 | inactive
69 | COCC12CN(C=O)C3C4C(OC)C1C3(C(OC)CC2O)C1CC2(O)C(OC)C(O)C4(OC(C)=O)C1C2OC(=O)c1ccccc1 (stereo not given) | inactive
70 | COc1ccccc1C1(N)CC1 | inactive
71 | CC(=O)OC1CC2(C)C(c3ccoc3)CC3OC32C2(C)C(=O)C(O)=C3C(C)(C)C(=O)C=CC3(C)C12 (stereo not given) | active
72 | CC(=O)Nc1ccc(Cl)cc1C | inactive
73 | CC1=C[C@H]2[C@]3(O)[C@H](C=C(CO)C[C@]2(O)C1=O)[C@H]1C(C)(C)[C@@]1(O)[C@H](O)[C@@H]3C | inactive
74 | CC12C(=O)OC(=O)C1(C)C1CCC2O1 (stereo not given) | inactive
75 | C1CCN(C[C@H]2CO[C@]3(CNCCOC3)C2)C1 | inactive
76 | CC1(C)S[C@@H]2[C@H](N)C(=O)N2[C@H]1C(=O)O | inactive
77 | C[C@@H]1CN([C@@H](C)CO)C(=O)CCCn2cc(nn2)CO[C@@H]1CN(C)C(=O)Oc1ccc2ccccc2c1 | inactive
78 | C=C(C)[C@H]1CN[C@H](C(=O)O)[C@H]1CC(=O)O | inactive
79 | Nc1ccccc1-c1ccccc1 | inactive
80 | COc1ccc(CCN)cc1O | inactive
81 | [N-]=[N+]=CC(=O)OCC(N)C(=O)O (stereo not given) | inactive
82 | C[C@H]1[C@H](O)[C@@H](C)/C=C\C=C/CC\C=C/C=C\C=C/C=C\[C@@H](O[C@@H]2O[C@H](C)[C@@H](O)[C@H](N)[C@@H]2O)C[C@H]2O[C@@](O)(C[C@@H](O)[C@@H]2C(=O)O)C[C@@H](O)[C@@H](O)CC[C@@H](O)C[C@@H](O)C[C@@H](O)CC(=O)O[C@H]1C | inactive
83 | C=C1[C@@H](C)[C@H]2[C@H](Cc3ccccc3)NC(=O)[C@]23[C@H](OC(C)=O)/C=C/[C@](C)(O)C(=O)[C@@H](C)C/C=C/[C@H]3[C@@H]1O | active
84 | CN1C(=O)[C@]23CC4=CC=C[C@H](O)[C@H]4N2C(=O)[C@@]1(CO)SS3 | active
85 | CCC[C@@H](CN)c1ccc(F)cc1 | inactive
